# Laboratory results as given in publication PMC4336329 (PLoS ONE, 2015).
# Out of some 310,000 compounds screened, about 14,000 (4.5%) showed an effect of 50% or more. Effects have a minus sign here. Shown is part of a subset that was picked to be rich in strong results.
# Biological target: human ether-à-go-go-related gene (hERG) potassium channel (human, UniProt Q12809)
# Assay: primary screen, population patch clamp on CHO cells stably expressing hERG; higher = less effect of the substance
# 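Further: peak tail current of the secondary pulse compared with the same well before compound.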
# Chain of human ether-à-go-go-related gene (hERG) potassium channel (Q12809 whole entry, looked up): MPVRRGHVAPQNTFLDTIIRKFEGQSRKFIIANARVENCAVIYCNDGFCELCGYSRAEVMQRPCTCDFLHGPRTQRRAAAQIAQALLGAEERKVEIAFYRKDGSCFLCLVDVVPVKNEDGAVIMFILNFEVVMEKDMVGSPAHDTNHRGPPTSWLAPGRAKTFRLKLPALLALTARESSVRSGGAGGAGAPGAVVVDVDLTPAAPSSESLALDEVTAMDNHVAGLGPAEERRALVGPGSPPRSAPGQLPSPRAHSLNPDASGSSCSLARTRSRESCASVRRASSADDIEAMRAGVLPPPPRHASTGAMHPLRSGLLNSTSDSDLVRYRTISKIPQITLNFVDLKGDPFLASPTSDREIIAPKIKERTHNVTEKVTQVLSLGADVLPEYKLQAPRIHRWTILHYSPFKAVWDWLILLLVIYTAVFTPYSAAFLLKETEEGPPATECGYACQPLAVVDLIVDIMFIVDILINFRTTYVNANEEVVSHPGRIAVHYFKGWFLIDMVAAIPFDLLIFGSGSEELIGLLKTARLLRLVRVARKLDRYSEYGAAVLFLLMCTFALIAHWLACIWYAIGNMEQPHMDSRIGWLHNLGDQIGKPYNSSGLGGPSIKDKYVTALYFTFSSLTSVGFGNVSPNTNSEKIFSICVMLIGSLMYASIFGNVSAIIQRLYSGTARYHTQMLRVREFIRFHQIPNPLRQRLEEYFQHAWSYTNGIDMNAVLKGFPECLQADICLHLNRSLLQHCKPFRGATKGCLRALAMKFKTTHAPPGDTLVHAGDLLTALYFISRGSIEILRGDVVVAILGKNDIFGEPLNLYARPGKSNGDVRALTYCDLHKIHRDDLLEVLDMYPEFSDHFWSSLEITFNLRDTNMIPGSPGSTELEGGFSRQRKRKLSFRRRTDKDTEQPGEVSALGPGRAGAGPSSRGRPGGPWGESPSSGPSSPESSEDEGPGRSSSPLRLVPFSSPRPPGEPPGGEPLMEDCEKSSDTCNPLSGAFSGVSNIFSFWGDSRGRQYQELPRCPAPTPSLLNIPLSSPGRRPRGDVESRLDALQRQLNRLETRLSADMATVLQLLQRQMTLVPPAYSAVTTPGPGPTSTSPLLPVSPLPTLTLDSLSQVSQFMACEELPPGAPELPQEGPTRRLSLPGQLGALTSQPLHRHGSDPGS
row,Compound,"hERG current change (%, negative = inhibition) at 10uM [%]"
1,Br.N=c1n(CCN2CCOCC2)c2ccccc2n1Cc1ccccc1Br,-72.9
2,COc1ccc(CN2CCN(c3ccc(F)cc3)CC2)c(OC)c1OC,-70.2
3,CCc1ccc(NC(=O)c2cnn(-c3ccccc3)c2C)cc1,2.7
4,CSc1nnc(CNC(=O)c2ccccc2)n1-c1cccc(C)c1,-6.07
5,CCCSc1nnc2nc3c(nn12)c1ccccc1n3C,-49.7
6,CCN(CC)CCN(C(=O)c1cc(Cl)sc1Cl)c1nc2cc3c(cc2s1)OCO3.Cl,-24.7
7,COc1ccc(CCN2CCCC(CN(C)Cc3cc(OC)ccc3OC)C2)cc1 (stereo not drawn),-69.1
8,O=S(=O)(Nc1cccc(-n2cnnn2)c1)c1ccccc1C(F)(F)F,12
9,CCOCc1[nH]c(=S)[nH]c(=O)c1Cc1ccc(OCC(C)C)cc1,14
10,O=c1[nH]c(-c2ccccn2)nc2ccccc12,-3.46
11,CC(C)c1nc(N2CCN(C(=O)c3ccccc3)CC2)c(C#N)c2c1COC(C)(C)C2,-40.8
12,CCSc1nc2c(c(=O)[nH]1)C(C(C)C)C(C#N)=C(N)O2 (stereo not drawn),5.71
13,CSc1ncc(C(=O)Nc2cccc(Cl)c2)c(C)n1,10.9
14,CCn1c(SCC(=O)NC2CCS(=O)(=O)C2)nnc1-c1ccccc1 (stereo not drawn),5.49
15,COc1ccc(/C(C)=N/Nc2nc3ccccc3n3cnnc23)cc1OC,-19.4
16,CCOC(=O)c1c(-c2cccs2)csc1NC(C)=O,-1.29
17,CCN1CCN(C(C)C(=O)Nc2c(C)n(C)n(-c3ccccc3)c2=O)CC1.O=C(O)C(=O)O (stereo not drawn),18.6
18,CCOc1ccc(-c2cc(C(=O)NN3CCN(C)CC3)c3cc(Cl)ccc3n2)cc1,22.5
19,CCN(CC(=O)NCc1ccc(Cl)cc1)C(=O)c1cc(OC)cc(OC)c1,-48.4
20,CCc1cc(C(=O)N2CCN(c3ncc(C(F)(F)F)cc3Cl)CC2)sc1C,-3.1
21,c1ccc(-c2nc(N3CCCCCC3)c3ccccc3n2)nc1,-77.5
22,O=C(c1ccco1)N1CCN(C(=O)c2ccccc2OCc2ccc(Cl)cc2)CC1,-75.9
23,COc1ccc(-c2csc(NC(=O)c3ccc(OCC(=O)N4CCOCC4)c(OC)c3)n2)cc1OC,-27.6
24,Cn1c(SCC(=O)N2CCOCC2)nnc1-c1ccncc1,16.3

row,Compound,"hERG current change (%, negative = inhibition) at 10uM [%]"
1,CC(=O)Oc1ccc(/C(C)=N\N2CCN(Cc3ccc(Cl)cc3)CC2)cc1,-36.8
2,c1cnc(SCCOc2cccc3ccccc23)nc1,-8.05
3,COCCCNC(=O)c1ccc2c(c1)ncn2-c1ccccc1OC,-1.73
4,O=C(NC1CCCCC1)N1CCC(n2c(=O)[nH]c3ccccc32)CC1,2.34
5,O=C(NCCSCc1c(F)cccc1Cl)c1ccc(CN2CCOCC2)cc1,-26.9
6,CC(=O)Nc1ccc(NC(=O)CSc2ccc(-c3cccs3)nn2)cc1,11.4
7,CCOC(=O)c1c(NC(=O)Cc2ccccc2)sc2c1CCN(C)C2.Cl,-53
8,Cc1nn(Cc2ccccc2Cl)c(Cl)c1C(=O)O,8.83
9,Cc1cccc(C)c1NC(=O)CN1C(=O)COc2ccccc21,10.5
10,CCOC(=O)CN(C(=O)CSc1nnc(Cc2ccccc2)n1-c1ccc(C)cc1)c1ccccc1,-59.2
11,Cc1ccc(C(=O)NC2CCSC2=O)cc1 (stereo not drawn),7.89
12,COc1cccc(C(=O)NC2CCSC2=O)c1 (stereo not drawn),23.8
13,N=c1c2c(ncn1CCCO)Oc1cc(O)ccc1C2c1ccccc1 (stereo not drawn),-33.7
14,N#Cc1nc(COc2ccc(Br)cc2)oc1NCCCn1ccnc1,-63.2
15,O=C(c1ccco1)N1N=C(c2ccccc2)CC1c1ccc2nccnc2c1 (stereo not drawn),-45
16,Cc1cc(C)cc(N2CC(c3nc4ccccc4n3C)CC2=O)c1 (stereo not drawn),-10.8
17,CN1CCN(C(=S)c2ccc(Br)cc2)CC1,-35.9
18,COc1ccc(C(=O)NC(C)c2ccc(-n3ccnc3)cc2)c(OC)c1 (stereo not drawn),-53.8
19,Cc1ccc(CSCC(=O)N(C)CC(=O)Nc2ccccc2C(F)(F)F)cc1,-0.53
20,NC(=O)c1ccc(-n2nnnc2SCC(=O)Nc2ccccc2-c2ccccc2)cc1,-58.1
21,COC(=O)c1ccc(C)c(NC(=O)C(CCSC)NC(=O)c2cc(OC)c(OC)c(OC)c2)c1 (stereo not drawn),13.6
22,Cn1cc(CN2CCC(C(O)c3cccs3)CC2)c(-c2cccc(Cl)c2)n1 (stereo not drawn),-57
23,Cc1ccc(CN2CCN(/N=C\C=C\c3ccccc3)CC2)cc1,-72.2
24,O=C(O)CCCC(=O)N1CCN(c2cccc(Cl)c2)CC1,2.98

row,Compound,"hERG current change (%, negative = inhibition) at 10uM [%]"
1,CCCCN(C)CCCNC(=O)c1cn(CC)c2ccc(S(=O)(=O)N3CCOCC3)cc2c1=O,10.3
2,O=C(NCC(c1cccs1)N1CCc2ccccc21)c1ccccc1 (stereo not drawn),15.3
3,O=C(C1CCC(=O)N(C2CC2)C1)N1CCN(c2ccc(Cl)cc2)CC1 (stereo not drawn),-38.1
4,COc1cc(C(=S)N2CCC(Cc3ccccc3)CC2)ccc1OCC(N)=O,-46.8
5,CCOc1ccc(/C(O)=C2/C(=O)C(=O)N(c3cc(C)on3)C2c2ccc(C(=O)OC)cc2)cc1 (stereo not drawn),11.3
6,O=C(NC(=S)Nc1ccc(CN2CCOCC2)cc1)c1ccc([N+](=O)[O-])cc1,-13
7,CC(C)OP(=O)(OC(C)C)C(NC(=O)c1ccccc1)C(N)=O (stereo not drawn),-3.65
8,Cc1ccc(S(=O)(=O)Nc2cc(C(=O)NCCN(C)C)ccc2N2CCCCC2)cc1,-36.8
9,O=C(CN1CC=C(c2ccccc2)CC1)Nc1cc(Cl)ccc1Cl,-12.8
10,COc1ccccc1N(CC(O)CN1CCCCC1)S(=O)(=O)c1ccc(C)cc1 (stereo not drawn),-29.7
11,O[C@@H]1C2CCCC1[C@]1(O)CCCCC1C2 (stereo partly drawn),8.35
12,Cc1ccccc1CN1CCN(CC2CC2)CC1CCO (stereo not drawn),-4.79
13,COc1ccccc1-c1nnc(NC(=O)C2=COCCO2)o1,14.3
14,COc1ccc(-c2csc(N(C)C(=O)c3cccs3)n2)cc1,-0.276
15,Cc1cc(C)cc(-n2c(SC(C)C(=O)NCc3ccc4c(c3)OCO4)nc3ccccc3c2=O)c1 (stereo not drawn),11.3
16,O=C(COc1ccccc1)N1CCN(c2ncnc3c2cnn3-c2ccccc2)CC1,-73.6
17,COc1cc(NC(=O)c2cccnc2SC)cc(OC)c1,10.2
18,CN1CCN(c2ccc(S(=O)(=O)N3CCCCC3)cc2NC(=O)/C=C/c2ccc(Cl)c([N+](=O)[O-])c2)CC1,-17.4
19,Cc1cc(CCCCCCCCc2cc(C)cc(=O)o2)oc(=O)c1,-2.63
20,Fc1ccc(NCc2nnc(SCc3nnc(-c4ccccc4)o3)n2CC2CCCO2)cc1 (stereo not drawn),-53.1
21,N#Cc1ccc(/C=N/NC(=O)c2cccc(S(=O)(=O)N3CCOCC3)c2)cc1,13.3
22,COC(=O)C1=C(N)Oc2cc(C)n(Cc3ccco3)c(=O)c2C1c1cccc(Cl)c1 (stereo not drawn),-5.24
23,Cc1onc(-c2ccccc2Cl)c1C(=O)Nc1ccc(OCC(=O)N2CCOCC2)cc1,-3.95
24,C#Cc1ccc([C@@H]2C=C(C(=O)N3CCN(Cc4ccc5c(c4)OCO5)CC3)O[C@H](OCCCCO)C2)cc1,-64.1

row,Compound,"hERG current change (%, negative = inhibition) at 10uM [%]"
1,COc1ccc(Nc2cc(C(=O)NCc3ccccn3)c3ccccc3n2)c(OC)c1,8.79
2,Cc1c(CCO)c(=O)n(C)n1C(=O)c1ccc(F)cc1,2.6
3,Cn1c(CC(=O)Nc2ccccc2F)nnc1SCC(=O)Nc1nccs1,18.6
4,CCCCCSc1cc(OC)c(CCN)cc1OC.O=C(O)/C=C\C(=O)O,-35.9
5,CN(Cc1ccc(F)cc1)C(=O)c1cccc(NS(=O)(=O)c2ccccc2)c1,-13.4
6,CC(C)(C)OC(=O)N1CCC(c2c(C(=O)O)cnn2-c2ccccc2)CC1,11
7,O=C(CNC(=O)c1ccccc1F)OCc1nc2ccccc2s1,20.6
8,O=C(NC1CCCc2ccccc21)c1cn2ccccc2n1 (stereo not drawn),-25.5
9,COc1cc(CN2CCN(C3CCC3)CC2CCO)cc(OC)c1 (stereo not drawn),8.54
10,COc1ccc(C(=O)N2CCN(c3c(C)cccc3C)CC2)cc1OC,-68.8
11,CCC1c2ccc(C)n2CCN1C(=O)Nc1ccccc1C(=O)OC (stereo not drawn),6.11
12,O=C(O)C(=O)O.O=C(c1ccco1)N1CCN(Cc2cccc([N+](=O)[O-])c2)CC1,-20.3
13,CC(Sc1nnc(COc2ccc(Cl)cc2)n1Cc1ccco1)C(=O)N1CCNC1=O (stereo not drawn),-55.9
14,O=[N+]([O-])c1ccc(CSC2=NCCS2)cc1,-15.3
15,CC1CCCCN1S(=O)(=O)c1ccc(-n2cnnn2)cc1 (stereo not drawn),-50.1
16,COCCn1cnc2c1c(=O)n(CC(=O)OCC(=O)NCC(F)(F)F)c(=O)n2Cc1ccccc1,4.6
17,CC(C)OCCCNc1ncnc2c1[nH]c1ccc(F)cc12,-2.39
18,COc1ccc(F)cc1CN1CCN(CC(=O)Nc2ccccc2C(=O)NC2CC2)CC1,-87.6
19,Cc1c(C(=O)N2CCOCC2)sc2nc(-c3ccccc3)cn12,-11.2
20,CC1(C)CC2CC(C)(CN2C(=O)c2cc(-c3ccccc3O)on2)C1 (stereo not drawn),12.7
21,CCN1C(=O)C(CC(=O)Nc2ccc(OC)cc2)N(CCc2ccc(F)cc2)C1=S (stereo not drawn),-6.48
